Measured values taken from paper PMC11006913.
Where a chain is given by its changes, count along the chain named.

Columns and labels:
Assay in all cases: PBM; 200 nM protein, PBS
Conditions in all cases: dsDNA, one strand shown
HOXB4 [1] = molecular target: HOXB4 (Homo sapiens, UniProt P17483 148-234)
HOXA4 [2] = molecular target: HOXA4 (Homo sapiens, UniProt Q00056 201-287, W262R)
ALX4 [3] = molecular target: ALX4 (Homo sapiens, UniProt Q9H161 200-286)
PAX4 [4] = molecular target: T1, PAX4 (Homo sapiens, UniProt O43316 9-242, R200K)
T1 sequence: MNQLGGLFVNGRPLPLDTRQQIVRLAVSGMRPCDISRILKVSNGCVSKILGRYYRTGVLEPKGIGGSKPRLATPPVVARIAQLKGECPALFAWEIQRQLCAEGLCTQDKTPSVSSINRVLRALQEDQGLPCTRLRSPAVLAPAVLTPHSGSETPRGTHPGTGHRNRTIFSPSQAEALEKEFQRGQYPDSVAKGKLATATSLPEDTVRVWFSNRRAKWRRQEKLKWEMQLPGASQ

PAX4 [5] = molecular target: T2, PAX4 (Homo sapiens, UniProt O43316 9-242)
T2 sequence: T1 sequence with K192R

ALX4 [6] = molecular target: ALX4 (Homo sapiens, UniProt Q9H161 200-286, Q225E)
HOXA2 [7] = molecular target: HOXA2 (Homo sapiens, UniProt O43364 129-215, R185T)
HOXA4 [8] = molecular target: HOXA4 (Homo sapiens, UniProt Q00056 201-287, R217L)
HOXB4 [9] = molecular target: HOXB4 (Homo sapiens, UniProt P17483 148-234, V174I)
PAX4 [10] = molecular target: T3, PAX4 (Homo sapiens, UniProt O43316 9-242, R200Q)
T3 sequence: T1 sequence with K192Q

HOXA2 [11] = molecular target: HOXA2 (Homo sapiens, UniProt O43364 129-215, R185K)
PAX4 [12] = molecular target: T4, PAX4 (Homo sapiens, UniProt O43316 9-242, F177V)
T4 sequence: T1 sequence with F169V, K192R

HOXA4 [13] = molecular target: HOXA4 (Homo sapiens, UniProt Q00056 201-287)
VAX1 [14] = molecular target: VAX1 (Homo sapiens, UniProt Q5SQQ9 86-172)
VAX1 [15] = molecular target: VAX1 (Homo sapiens, UniProt Q5SQQ9 86-172, T142I)
PAX4 [16] = molecular target: T5, PAX4 (Homo sapiens, UniProt O43316 9-242, R227W)
T5 sequence: T1 sequence with K192R, R219W

HOXA2 [17] = molecular target: HOXA2 (Homo sapiens, UniProt O43364 129-215, Y150S)
HOXA4 [18] = molecular target: HOXA4 (Homo sapiens, UniProt Q00056 201-287, W262F)
HOXA2 [19] = molecular target: HOXA2 (Homo sapiens, UniProt O43364 129-215)
VAX1 [20] = molecular target: VAX1 (Homo sapiens, UniProt Q5SQQ9 86-172, K157R)
HOXA7 [21] = molecular target: HOXA7 (Homo sapiens, UniProt P31268 116-202)
HOXA7 [22] = molecular target: HOXA7 (Homo sapiens, UniProt P31268 116-202, W177C)
PRRX1 [23] = molecular target: PRRX1 (Homo sapiens, UniProt P54821 80-166, F113S)
PROP1 [24] = molecular target: PROP1 (Homo sapiens, UniProt O75360 56-141)
PROP1 [25] = molecular target: PROP1 (Homo sapiens, UniProt O75360 56-141, R99H)
PROP1 [26] = molecular target: PROP1 (Homo sapiens, UniProt O75360 56-141, F88S)
PRRX1 [27] = molecular target: PRRX1 (Homo sapiens, UniProt P54821 80-166)
NKX2-6 [28] = molecular target: T6, NKX2-6 (Homo sapiens, UniProt A6NCS4 118-204)
T6 sequence: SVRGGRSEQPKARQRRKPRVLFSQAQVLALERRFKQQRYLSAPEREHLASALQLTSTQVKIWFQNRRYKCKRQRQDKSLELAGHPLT

NKX2-6 [29] = molecular target: T7, NKX2-6 (Homo sapiens, UniProt A6NCS4 118-204, F151L)
T7 sequence: T6 sequence with F34L

HOXC10 [30] = molecular target: HOXC10 (Homo sapiens, UniProt Q9NYD6 254-340)
NKX2-6 [31] = molecular target: T8, NKX2-6 (Homo sapiens, UniProt A6NCS4 118-204, R150C)
T8 sequence: T6 sequence with R33C

HOXC10 [32] = molecular target: HOXC10 (Homo sapiens, UniProt Q9NYD6 254-340, K271E)
HOXB6 [33] = molecular target: HOXB6 (Homo sapiens, UniProt P17509 132-218, K202E)
HOXB6 [34] = molecular target: HOXB6 (Homo sapiens, UniProt P17509 132-218)
HOXB6 (Homo sapiens, UniProt P17509 132-218), sequence (P17509 132-218): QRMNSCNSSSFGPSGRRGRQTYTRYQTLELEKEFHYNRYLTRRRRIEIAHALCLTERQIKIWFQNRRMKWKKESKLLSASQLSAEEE

HOXB4 (Homo sapiens, UniProt P17483 148-234), sequence (P17483 148-234): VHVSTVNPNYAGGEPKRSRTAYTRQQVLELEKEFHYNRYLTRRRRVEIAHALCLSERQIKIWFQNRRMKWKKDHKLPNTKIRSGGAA
ALX4 (Homo sapiens, UniProt Q9H161 200-286, Q225E), sequence (Q9H161 200-286 Q225E): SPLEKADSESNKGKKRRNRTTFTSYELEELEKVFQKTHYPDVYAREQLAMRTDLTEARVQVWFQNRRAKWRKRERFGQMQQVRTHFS
ALX4 (Homo sapiens, UniProt Q9H161 200-286), sequence (Q9H161 200-286): as the sequence (Q9H161 200-286 Q225E) above, with E26Q counted along it
HOXB4 (Homo sapiens, UniProt P17483 148-234, V174I), sequence (P17483 148-234 V174I): as the sequence (P17483 148-234) above, with V27I counted along it
PRRX1 (Homo sapiens, UniProt P54821 80-166, F113S), sequence (P54821 80-166 F113S): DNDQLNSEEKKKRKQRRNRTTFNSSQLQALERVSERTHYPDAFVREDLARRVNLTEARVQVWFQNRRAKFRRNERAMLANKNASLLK
PRRX1 (Homo sapiens, UniProt P54821 80-166), sequence (P54821 80-166): as the sequence (P54821 80-166 F113S) above, with S34F counted along it
PROP1 (Homo sapiens, UniProt O75360 56-141), sequence (O75360 56-141): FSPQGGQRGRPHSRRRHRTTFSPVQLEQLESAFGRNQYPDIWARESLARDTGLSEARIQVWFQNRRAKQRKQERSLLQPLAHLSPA
HOXA7 (Homo sapiens, UniProt P31268 116-202), sequence (P31268 116-202): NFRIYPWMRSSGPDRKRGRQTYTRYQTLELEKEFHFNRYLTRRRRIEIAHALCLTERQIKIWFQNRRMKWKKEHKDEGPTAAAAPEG
PROP1 (Homo sapiens, UniProt O75360 56-141, F88S), sequence (O75360 56-141 F88S): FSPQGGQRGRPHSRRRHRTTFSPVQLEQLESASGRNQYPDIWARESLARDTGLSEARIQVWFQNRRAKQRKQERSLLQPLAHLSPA
VAX1 (Homo sapiens, UniProt Q5SQQ9 86-172), sequence (Q5SQQ9 86-172): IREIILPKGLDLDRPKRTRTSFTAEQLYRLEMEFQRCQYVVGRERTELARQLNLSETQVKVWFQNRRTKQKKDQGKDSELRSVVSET
HOXA2 (Homo sapiens, UniProt O43364 129-215), sequence (O43364 129-215): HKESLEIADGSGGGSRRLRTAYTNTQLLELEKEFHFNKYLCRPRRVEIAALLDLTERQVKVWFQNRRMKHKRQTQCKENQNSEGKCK
HOXC10 (Homo sapiens, UniProt Q9NYD6 254-340, K271E), sequence (Q9NYD6 254-340 K271E): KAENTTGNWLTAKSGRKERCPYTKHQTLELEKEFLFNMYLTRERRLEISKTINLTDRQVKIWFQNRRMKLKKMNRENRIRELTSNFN
VAX1 (Homo sapiens, UniProt Q5SQQ9 86-172, T142I), sequence (Q5SQQ9 86-172 T142I): as the sequence (Q5SQQ9 86-172) above, with T57I counted along it
HOXA4 (Homo sapiens, UniProt Q00056 201-287, W262F), sequence (Q00056 201-287 W262F): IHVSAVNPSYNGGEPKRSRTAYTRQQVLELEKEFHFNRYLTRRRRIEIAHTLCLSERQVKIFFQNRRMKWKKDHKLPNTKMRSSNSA
HOXA4 (Homo sapiens, UniProt Q00056 201-287), sequence (Q00056 201-287): as the sequence (Q00056 201-287 W262F) above, with F62W counted along it
HOXA2 (Homo sapiens, UniProt O43364 129-215, R185T), sequence (O43364 129-215 R185T): as the sequence (O43364 129-215) above, with R57T counted along it
HOXB6 (Homo sapiens, UniProt P17509 132-218, K202E), sequence (P17509 132-218 K202E): as the sequence (P17509 132-218) above, with K71E counted along it
HOXA7 (Homo sapiens, UniProt P31268 116-202, W177C), sequence (P31268 116-202 W177C): as the sequence (P31268 116-202) above, with W62C counted along it
HOXA4 (Homo sapiens, UniProt Q00056 201-287, R217L), sequence (Q00056 201-287 R217L): as the sequence (Q00056 201-287 W262F) above, with R17L, F62W counted along it
VAX1 (Homo sapiens, UniProt Q5SQQ9 86-172, K157R), sequence (Q5SQQ9 86-172 K157R): as the sequence (Q5SQQ9 86-172) above, with K72R counted along it
HOXC10 (Homo sapiens, UniProt Q9NYD6 254-340), sequence (Q9NYD6 254-340): as the sequence (Q9NYD6 254-340 K271E) above, with E18K counted along it
HOXA2 (Homo sapiens, UniProt O43364 129-215, Y150S), sequence (O43364 129-215 Y150S): as the sequence (O43364 129-215) above, with Y22S counted along it
PROP1 (Homo sapiens, UniProt O75360 56-141, R99H), sequence (O75360 56-141 R99H): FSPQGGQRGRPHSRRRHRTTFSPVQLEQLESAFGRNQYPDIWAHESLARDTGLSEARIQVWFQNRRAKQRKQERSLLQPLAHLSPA
HOXA2 (Homo sapiens, UniProt O43364 129-215, R185K), sequence (O43364 129-215 R185K): as the sequence (O43364 129-215) above, with R57K counted along it
HOXA4 (Homo sapiens, UniProt Q00056 201-287, W262R), sequence (Q00056 201-287 W262R): as the sequence (Q00056 201-287 W262F) above, with F62R counted along it

Sequence: GATAATGA
- binding signal (HOXB4 [1]): 13.1 upbm affinity estimate (log intensity, higher = more binding, comparable within an allelic series)
- binding signal (HOXA4 [2]): 10.7 upbm affinity estimate (log intensity, higher = more binding, comparable within an allelic series)
- binding signal (ALX4 [3]): 12.7 upbm affinity estimate (log intensity, higher = more binding, comparable within an allelic series)
- binding signal (PAX4 [4]): 11.2 upbm affinity estimate (log intensity, higher = more binding, comparable within an allelic series)
- binding signal (PAX4 [5]): 11.4 upbm affinity estimate (log intensity, higher = more binding, comparable within an allelic series)
- binding signal (ALX4 [6]): 11.2 upbm affinity estimate (log intensity, higher = more binding, comparable within an allelic series)
- binding signal (HOXA2 [7]): 12.6 upbm affinity estimate (log intensity, higher = more binding, comparable within an allelic series)
- binding signal (HOXA4 [8]): 12.3 upbm affinity estimate (log intensity, higher = more binding, comparable within an allelic series)
- binding signal (HOXB4 [9]): 13.7 upbm affinity estimate (log intensity, higher = more binding, comparable within an allelic series)
- binding signal (PAX4 [10]): 11.2 upbm affinity estimate (log intensity, higher = more binding, comparable within an allelic series)
- binding signal (HOXA2 [11]): 13.3 upbm affinity estimate (log intensity, higher = more binding, comparable within an allelic series)
- binding signal (PAX4 [12]): 10.3 upbm affinity estimate (log intensity, higher = more binding, comparable within an allelic series)
- binding signal (HOXA4 [13]): 13.9 upbm affinity estimate (log intensity, higher = more binding, comparable within an allelic series)
- binding signal (VAX1 [14]): 12.9 upbm affinity estimate (log intensity, higher = more binding, comparable within an allelic series)
- binding signal (VAX1 [15]): 12.7 upbm affinity estimate (log intensity, higher = more binding, comparable within an allelic series)
- binding signal (PAX4 [16]): 10.6 upbm affinity estimate (log intensity, higher = more binding, comparable within an allelic series)
- binding signal (HOXA2 [17]): 10.9 upbm affinity estimate (log intensity, higher = more binding, comparable within an allelic series)
- binding signal (HOXA4 [18]): 11.6 upbm affinity estimate (log intensity, higher = more binding, comparable within an allelic series)
- binding signal (HOXA2 [19]): 12.3 upbm affinity estimate (log intensity, higher = more binding, comparable within an allelic series)
- binding signal (VAX1 [20]): 12.5 upbm affinity estimate (log intensity, higher = more binding, comparable within an allelic series)

Sequence: ACCGTGCC
- binding signal (HOXB4 [1]): 7.42 upbm affinity estimate (log intensity, higher = more binding, comparable within an allelic series)
- binding signal (HOXA7 [21]): 8.5 upbm affinity estimate (log intensity, higher = more binding, comparable within an allelic series)
- binding signal (HOXB4 [9]): 7.71 upbm affinity estimate (log intensity, higher = more binding, comparable within an allelic series)
- binding signal (HOXA7 [22]): 8.5 upbm affinity estimate (log intensity, higher = more binding, comparable within an allelic series)

Sequence: CCGTTATC
- binding signal (HOXB4 [1]): 9.78 upbm affinity estimate (log intensity, higher = more binding, comparable within an allelic series)
- binding signal (HOXB4 [9]): 9.74 upbm affinity estimate (log intensity, higher = more binding, comparable within an allelic series)

Sequence: CATTTGCG
- binding signal (HOXB4 [1]): 10.6 upbm affinity estimate (log intensity, higher = more binding, comparable within an allelic series)
- binding signal (HOXB4 [9]): 10.8 upbm affinity estimate (log intensity, higher = more binding, comparable within an allelic series)

Sequence: CCAACGGA
- binding signal (HOXB4 [1]): 7.78 upbm affinity estimate (log intensity, higher = more binding, comparable within an allelic series)
- binding signal (PRRX1 [23]): 9.38 upbm affinity estimate (log intensity, higher = more binding, comparable within an allelic series)
- binding signal (HOXB4 [9]): 7.67 upbm affinity estimate (log intensity, higher = more binding, comparable within an allelic series)
- binding signal (PROP1 [24]): 6.62 upbm affinity estimate (log intensity, higher = more binding, comparable within an allelic series)
- binding signal (PROP1 [25]): 6.69 upbm affinity estimate (log intensity, higher = more binding, comparable within an allelic series)
- binding signal (PROP1 [26]): 6.66 upbm affinity estimate (log intensity, higher = more binding, comparable within an allelic series)
- binding signal (PRRX1 [27]): 9.16 upbm affinity estimate (log intensity, higher = more binding, comparable within an allelic series)

Sequence: CCTGTGGA
- binding signal (HOXB4 [1]): 7.33 upbm affinity estimate (log intensity, higher = more binding, comparable within an allelic series)
- binding signal (ALX4 [3]): 8.17 upbm affinity estimate (log intensity, higher = more binding, comparable within an allelic series)
- binding signal (ALX4 [6]): 8.04 upbm affinity estimate (log intensity, higher = more binding, comparable within an allelic series)
- binding signal (HOXB4 [9]): 7.56 upbm affinity estimate (log intensity, higher = more binding, comparable within an allelic series)

Sequence: CAGGCACG
- binding signal (HOXB4 [1]): 7.26 upbm affinity estimate (log intensity, higher = more binding, comparable within an allelic series)
- binding signal (PRRX1 [23]): 9.38 upbm affinity estimate (log intensity, higher = more binding, comparable within an allelic series)
- binding signal (HOXB4 [9]): 7.43 upbm affinity estimate (log intensity, higher = more binding, comparable within an allelic series)
- binding signal (NKX2-6 [28]): 9.31 upbm affinity estimate (log intensity, higher = more binding, comparable within an allelic series)
- binding signal (NKX2-6 [29]): 9.26 upbm affinity estimate (log intensity, higher = more binding, comparable within an allelic series)
- binding signal (PRRX1 [27]): 9.24 upbm affinity estimate (log intensity, higher = more binding, comparable within an allelic series)

Sequence: CCAGCTCG
- binding signal (HOXB4 [1]): 7.72 upbm affinity estimate (log intensity, higher = more binding, comparable within an allelic series)
- binding signal (ALX4 [3]): 8.09 upbm affinity estimate (log intensity, higher = more binding, comparable within an allelic series)
- binding signal (ALX4 [6]): 8.29 upbm affinity estimate (log intensity, higher = more binding, comparable within an allelic series)
- binding signal (HOXB4 [9]): 7.66 upbm affinity estimate (log intensity, higher = more binding, comparable within an allelic series)

Sequence: CGGGACCA
- binding signal (HOXB4 [1]): 7.51 upbm affinity estimate (log intensity, higher = more binding, comparable within an allelic series)
- binding signal (HOXC10 [30]): 10.1 upbm affinity estimate (log intensity, higher = more binding, comparable within an allelic series)
- binding signal (HOXB4 [9]): 7.58 upbm affinity estimate (log intensity, higher = more binding, comparable within an allelic series)
- binding signal (NKX2-6 [31]): 9.71 upbm affinity estimate (log intensity, higher = more binding, comparable within an allelic series)
- binding signal (HOXC10 [32]): 10.1 upbm affinity estimate (log intensity, higher = more binding, comparable within an allelic series)

Sequence: CAGGCGCG
- binding signal (HOXB4 [1]): 7.35 upbm affinity estimate (log intensity, higher = more binding, comparable within an allelic series)
- binding signal (HOXB6 [33]): 9.01 upbm affinity estimate (log intensity, higher = more binding, comparable within an allelic series)
- binding signal (HOXB4 [9]): 7.45 upbm affinity estimate (log intensity, higher = more binding, comparable within an allelic series)
- binding signal (HOXB6 [34]): 8.9 upbm affinity estimate (log intensity, higher = more binding, comparable within an allelic series)

Sequence: TAGATTGA
- binding signal (HOXB4 [1]): 10.2 upbm affinity estimate (log intensity, higher = more binding, comparable within an allelic series)
- binding signal (HOXB4 [9]): 10.3 upbm affinity estimate (log intensity, higher = more binding, comparable within an allelic series)

Sequence: ACACGAGC
- binding signal (HOXB4 [1]): 7.84 upbm affinity estimate (log intensity, higher = more binding, comparable within an allelic series)
- binding signal (HOXB4 [9]): 7.68 upbm affinity estimate (log intensity, higher = more binding, comparable within an allelic series)
